Bioassay records (PubChem BioAssay)
Sm TGR block: blocks Schistosoma mansoni thioredoxin glutathione reductase. Q962Y6. purified TGR, DTNB reduction, TNB absorbance 405 nm. Potency, µM (doses to about 114 µM), without a hit: top-dose activity change, negative = inhibition, actives largely listed as inhibitors. 3% of 360,000 active. AID 485364; also: % is scaled to controls: 0 for no effect and ±100 for the full control effect; nearly all actives have a fitted effect of over 60% in size
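Kinetic colorimetric format: TGR-catalysed, NADPH-driven DTNB reduction monitored via TNB absorbance. Enzyme dispensed at 20 nM; compound exposure 15 min at room temperature before reaction start.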
TbPYK inhibitor: inhibitors of Trypanosoma brucei pyruvate kinase; 0.12% of 410,000 active; TbPYK enzyme, Kinase-Glo Plus ATP luminescence, 45 min; Potency, µM (highest dose often 76.8 µM), without a hit: at the highest dose activity, negative = inhibition, actives largely listed as inhibitors; AID 624173; also: % is scaled to controls: 0 for no effect and ±100 for the full control effect; nearly all actives have a fitted effect of over 50% in size
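In this concentration-response screen, enzyme-free wells defined baseline while DMSO plates tracked drift. Each reaction combined TbPYK, substrate, compound and 130 uM ADP for 45 min at room temperature. Kinase-Glo Plus luminescence gave the signal.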
RE007 growth inh: less growth of the S. pombe RE007 Vpr strain; Potency, µM (top dose mostly 92.2 µM), inactives show top-dose activity change, negative = less growth, most hits filed as inhibitors; 0.21% of 360,000 active; AID 651644; S. pombe RE007 Vpr strain, BacTiter-Glo ATP luminescence, 24 h; active = well fitted falling curve with a large enough effect; inconclusive = small, poorly fitted or top-dose-only effect; inactive = no such curve, though single readings can be large or run the other way; also: % is scaled to controls: 0 for no effect and ±100 for the full control effect; nearly all actives have a fitted effect of over 50% in size
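Fission yeast RE007 carrying one integrated HIV-1 vpr copy, seeded at OD 0.01 in PMG+AL medium with 23 nL pinned compound. Grown 24 h at 30 degrees; viability read by BacTiter-Glo luminescence after 5 min.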
SARS PLpro yeast: blocks SARS-CoV papain-like protease in a yeast assay | S. cerevisiae expressing SARS-CoV PLpro, growth rescue | Potency, µM (highest dose often 32.9 µM), inactives show top-dose activity, positive = growth rescue, usual class: activators | 0.19% of 330,000 active | AID 485353; calls by dose curve; also: 0% is about no effect; nearly all actives have a fitted effect of over 55% in size
AmpC inh no detg: inhibitors of E. coli AmpC beta-lactamase without detergent; AmpC nitrocefin hydrolysis, absorbance 480 nm, 0.0001% Triton; 0.52% of 330,000 active; Potency, µM (titrated, usually from 57.1 µM), for the others: at the highest dose activity change, negative = inhibition, most hits filed as inhibitors; AID 485341;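 also: plate controls were no compound for no effect and no enzyme for full effect; nearly all actives have a fitted effect of over 20% in size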
Target sequence (P00811 whole entry, looked up): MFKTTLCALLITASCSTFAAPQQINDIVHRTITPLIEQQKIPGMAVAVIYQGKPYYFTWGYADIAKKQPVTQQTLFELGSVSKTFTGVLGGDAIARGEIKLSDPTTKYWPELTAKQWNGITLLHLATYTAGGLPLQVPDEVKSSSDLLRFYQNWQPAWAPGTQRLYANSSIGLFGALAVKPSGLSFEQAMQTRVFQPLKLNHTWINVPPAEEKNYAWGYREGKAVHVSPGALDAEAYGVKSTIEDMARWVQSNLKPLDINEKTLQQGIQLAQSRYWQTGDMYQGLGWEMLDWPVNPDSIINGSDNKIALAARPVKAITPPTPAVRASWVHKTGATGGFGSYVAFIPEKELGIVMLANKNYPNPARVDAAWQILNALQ
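20 mM phosphate pH 7.0 + 0.01% (detergent screen) or 0.0001% Triton X-100; 5.3 nM AmpC reagent; cpd preinc 15 min RT; nitrocefin (800 uM stock) to start; A480 q20 s × 4 min; Activity was normalised to no-enzyme and no-compound control wells.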
AmpC detergent: blocks E. coli AmpC beta-lactamase in detergent assay. P00811. AmpC hydrolysis of nitrocefin, absorbance 480 nm, 0.01% Triton. Potency, µM (doses to about 114 µM), for inactives: at the highest dose activity change, negative = inhibition, hits mostly inhibitors. 0.041% of 370,000 active;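 also: 0% = no-compound wells and -100% = no-enzyme wells; nearly all actives have a fitted effect of over 25% in size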
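20 mM phosphate pH 7.0 + 0.01% (detergent screen) or 0.0001% Triton X-100; 5.3 nM AmpC reagent; cpd preinc 15 min RT; nitrocefin (800 uM stock) to start; A480 q20 s × 4 min; Activity was normalised to no-enzyme and no-compound control wells.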
* = called active by the depositor. Most compounds without a hit are left out; they make up all but 3.3% or so of the library. Unless noted, calls follow the shape of the dose curve; as a rule, active = well fitted curve in the direction sought with a large enough effect; inconclusive = small, poorly fitted or top-dose-only effect, or another doubt; inactive = no such curve, though single readings can be large; an effect the other way counts as inactive or inconclusive. Potency is read from the fitted curve at half-maximal effect.

`ClC(Cl)(c1nnnn1-c1ccccc1)c1nnnn1-c1ccccc1` gave Sm TGR block 20µM*, TbPYK inhibitor inconclusive, RE007 growth inh inconclusive, SARS PLpro yeast -98%, AmpC inh no detg -56% and AmpC detergent inconclusive.
Screening COc1cccc(-c2nc(CS(=O)(=O)CC(=O)Nc3ccccc3Br)c(C)o2)c1 returned Sm TGR block -32%, TbPYK inhibitor 0%, RE007 growth inh 6%, SARS PLpro yeast 0%, AmpC inh no detg -2% and AmpC detergent 4%.
Screening COC(=O)[C@]12CCC(C)(C)C[C@@H]1[C@@H]1C(=O)C=C3[C@@]4(C)C=C(C#N)C(=O)C(C)(C)[C@@H]4CC[C@@]3(C)[C@]1(C)CC2 returned TbPYK inhibitor 1%.
CCC1S/C(=N/N=C/c2ccco2)N(Cc2ccccc2)C1=O (stereo not given) was read as Sm TGR block 20µM*, TbPYK inhibitor 2%, RE007 growth inh 4%, SARS PLpro yeast 1%, AmpC inh no detg -53% and AmpC detergent -6%.
`O=C(CN1C(=O)CCSc2ccccc21)N1CCC2(CC1)OCCO2` gave Sm TGR block -5%, TbPYK inhibitor -5%, RE007 growth inh 20%, SARS PLpro yeast 1%, AmpC inh no detg 0.28µM* and AmpC detergent 3%.
Screening CC(=O)OCc1cnc(C)c2oc(=O)c(C(=O)Nc3cccc(F)c3)cc12 returned Sm TGR block 0%, TbPYK inhibitor 8% and AmpC detergent -4%.
`COC(=O)C1=C(C)OC(N)=C(C#N)C1c1ccco1` (stereo not given) gave Sm TGR block -29%, TbPYK inhibitor 3%, RE007 growth inh 7%, SARS PLpro yeast 13%, AmpC inh no detg -7% and AmpC detergent 1%.
Clc1ccc2c(SCC3CO3)c3ccccc3nc2c1 (stereo not given) was read as TbPYK inhibitor -20% and RE007 growth inh 1µM*.
Screening Cc1cc(C)c2c(CC(=O)N(Cc3ccc(Cl)cc3)Cc3ccco3)coc2c1 returned Sm TGR block -12%, TbPYK inhibitor -5% and AmpC detergent 17%.
`CCOc1ccc2nc(N3CCC(C(=O)NCCCN4CCOCC4)CC3)sc2c1` gave Sm TGR block -11%, TbPYK inhibitor 4%, RE007 growth inh 3%, SARS PLpro yeast 1%, AmpC inh no detg 123% and AmpC detergent -3%.
Screening Cc1nc2ncnn2c(C)c1C/C=C/c1ccccc1 returned Sm TGR block -4%, TbPYK inhibitor 7%, RE007 growth inh 20%, SARS PLpro yeast 2%, AmpC inh no detg -5% and AmpC detergent inconclusive.
For Cc1ccc(NC(=O)/C=C/c2ccc(C)o2)c(C)c1 the results were Sm TGR block 7.9µM*, TbPYK inhibitor inconclusive and AmpC detergent 23%.
`CCCC(=O)Nc1nnc(S(=O)(=O)N(C)Cc2ccco2)s1` gave Sm TGR block 4.5µM*, TbPYK inhibitor -22%, RE007 growth inh -3%, SARS PLpro yeast -4%, AmpC inh no detg -18% and AmpC detergent -7%.
For N=c1sc2ccccc2n1-c1ccccc1 the results were Sm TGR block -11%, TbPYK inhibitor 5%, RE007 growth inh -3%, SARS PLpro yeast 1%, AmpC inh no detg -2% and AmpC detergent -4%.
Screening CCn1nc([N+](=O)[O-])c(C(C#N)c2nc3cc(C(F)(F)F)ccc3s2)c(Cl)c1=O (stereo not given) returned Sm TGR block 4µM*, TbPYK inhibitor -8%, RE007 growth inh -18%, SARS PLpro yeast -38%, AmpC inh no detg -20% and AmpC detergent inconclusive.
Screening CCC(=O)NC(c1ccc(C)cc1)c1cc([N+](=O)[O-])c2cccnc2c1O (stereo not given) returned Sm TGR block -29%, TbPYK inhibitor inconclusive, RE007 growth inh -9%, SARS PLpro yeast 3.2µM*, AmpC inh no detg -24% and AmpC detergent -12%.
`Cc1ccc(CNC(=O)c2ccc(CSCc3c(F)cccc3Cl)o2)cc1` gave Sm TGR block 7%, TbPYK inhibitor -5% and AmpC detergent 7%.
COc1ccc(/C=C/C(=O)c2cc(Cl)cc(Cl)c2O)c(OC)c1 was read as Sm TGR block -28%, TbPYK inhibitor -6%, RE007 growth inh -1%, SARS PLpro yeast 2%, AmpC inh no detg -35% and AmpC detergent 5%.
Screening O=C(Nc1cccc(C(F)(F)F)c1)c1cc(-c2ccc(Cl)s2)nc2ccccc12 returned Sm TGR block 4%, TbPYK inhibitor 0% and AmpC detergent 19%.
COc1ccccc1NC(=O)CSc1oc(-c2ccccc2)nc1S(=O)(=O)c1ccc(C)cc1 was read as Sm TGR block 0%, TbPYK inhibitor 1% and AmpC detergent 6%.
CCOc1ccccc1NC(=O)CSc1ccc(-c2sc(C)nc2C)nn1 was read as Sm TGR block -2%, TbPYK inhibitor 4%, RE007 growth inh -5%, SARS PLpro yeast -4%, AmpC inh no detg 111% and AmpC detergent 2%.
`CC1S/C(=N/N=C/c2ccco2)N(Cc2ccc(F)cc2)C1=O` (stereo not given) gave Sm TGR block 32µM*, TbPYK inhibitor 0%, RE007 growth inh 0%, SARS PLpro yeast -1%, AmpC inh no detg -18% and AmpC detergent 11%.
Screening Oc1ccc(/C=N/N(c2ccccc2)c2ccccc2)c(O)c1O returned Sm TGR block 40µM*, SARS PLpro yeast 1%, AmpC inh no detg 28µM* and AmpC detergent 4%.
Screening COc1ccc(-n2c(N)c(C(=O)NCc3ccco3)c3nc4ccccc4nc32)c(OC)c1 returned Sm TGR block 25µM*, TbPYK inhibitor -10%, RE007 growth inh -7%, SARS PLpro yeast -7%, AmpC inh no detg 167% and AmpC detergent inconclusive.
`O=C1N=c2ccccc2=C1c1sc(=S)n(NC(=O)c2cccc(O)c2)c1O` gave Sm TGR block -24%, TbPYK inhibitor -16%, RE007 growth inh -9%, SARS PLpro yeast 1%, AmpC inh no detg -36% and AmpC detergent -1%.
For Cc1ccc(-c2nc(CSCC(=O)N3CCN(C(=O)c4ccco4)CC3)c(C)o2)cc1 the results were Sm TGR block 40µM*, TbPYK inhibitor -3%, RE007 growth inh 4%, SARS PLpro yeast 6%, AmpC inh no detg 81% and AmpC detergent -6%.
For Cn1cnc([N+](=O)[O-])c1Sc1nc2ccccc2[nH]1 the results were Sm TGR block 1.4µM*, TbPYK inhibitor -2%, RE007 growth inh 2%, SARS PLpro yeast 0%, AmpC inh no detg -2% and AmpC detergent 6%.
